Data: PubChem BioAssay (EPA / NIEHS)
Activity calls are given as the source filed them. How the source made its calls: active means hit-call score of the fitted dose curve at least 0.9, where 1 is the maximum; inactive means score below 0.9.

Assays:
Conditions in all cases: mRNA level, 48 h; actives raise or lower the signal
[1] = read-out: growth arrest and DNA damage 45 (GADD45G), GADD45G (gene 10912); test: LTEA_HepaRG_GADD45G: Life Technologies and Expression Analysis (LTEA) Assay for growth arrest and DNA damage 45 (GADD45G) using HepaRG (AID 2283499)
Procedure, shortened: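 HepaRG, 48 h exposure, top 100 uM, half-log 8-point series, 0.5% DMSO vehicle, duplicates. Readout: GADD45G transcript by qRT-PCR (Fluidigm array), housekeeping-normalised (ACTB/GAPDH/POLR2A). Bidirectional curve fit vs DMSO baseline.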

[2] = read-out: Glutamate-cysteine ligase regulatory (GCLM), GCLM (gene 2730); test: LTEA_HepaRG_GCLM: Life Technologies and Expression Analysis (LTEA) Assay for Glutamate-cysteine ligase regulatory (GCLM) using HepaRG (AID 2283500)
Procedure, shortened: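 Endpoint is GCLM transcript level by qRT-PCR, normalized to three housekeeping genes, after 48 h chemical exposure of human HepaRG cells (0.5% DMSO vehicle, top 100 uM, half-log dilutions). Fitting was bidirectional relative to DMSO.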

[3] = read-out: Glutathione S-transferase M3 (GSTM3), GSTM3 (gene 2947); test: LTEA_HepaRG_GSTM3: Life Technologies and Expression Analysis (LTEA) Assay for Glutathione S-transferase M3 (GSTM3) using HepaRG (AID 2283501)
Procedure, shortened: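 qRT-PCR read-out of GSTM3 transcript, normalized to three housekeeping genes, from human HepaRG cells after 48 h chemical exposure. Eight-point half-log series, top 100 uM, 0.5% DMSO vehicle; gain or loss fitted relative to DMSO baseline.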

[4] = read-out: Heat shock 70 kDa protein 1 (HSPA1A), gene 3303; test: LTEA_HepaRG_HSPA1A: Life Technologies and Expression Analysis (LTEA) Assay for Heat shock 70 kDa protein 1 (HSPA1A) using HepaRG (AID 2283502)
Procedure, shortened: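 Cells were plated and cultured for 48 h, then switched to serum-free induction medium. Chemicals were added at eight half-log concentrations up to 100 uM for 48 h. RNA was then isolated and HSPA1A measured by qRT-PCR with bidirectional curve fitting against DMSO.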

[5] = read-out: 3-Hydroxy-3-Methylglutaryl-CoA Synthase 2 (HMGCS2), HMGCS2 (gene 3158); test: LTEA_HepaRG_HMGCS2: Life Technologies and Expression Analysis (LTEA) Assay for 3-Hydroxy-3-Methylglutaryl-CoA Synthase 2 (HMGCS2) using HepaRG (AID 2283504)
Procedure, shortened: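 qRT-PCR read-out of HMGCS2 transcript, normalised to three housekeeping genes, in HepaRG cells after 48 h chemical exposure. Eight-point curves from 100 uM, half-log dilutions, 0.5% DMSO vehicle; gain or loss fitted relative to DMSO baseline.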

[6] = read-out: HGF (gene 3082); test: LTEA_HepaRG_HGF: Life Technologies and Expression Analysis (LTEA) Assay for Hepatocyte Growth Facto (HGF) using HepaRG (AID 2283505)
Procedure, shortened: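 HepaRG, 48 h dosing, 8-pt half-log series from 100 uM in 0.5% DMSO, duplicates. Readout: TaqMan qRT-PCR of HGF mRNA, housekeeping-normalized; bidirectional curve fit vs DMSO baseline.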

[7] = read-out: Insulin Like Growth Factor 1 (IGF1), IGF1 (gene 3479); test: LTEA_HepaRG_IGF1: Life Technologies and Expression Analysis (LTEA) Assay for Insulin Like Growth Factor 1 (IGF1) using HepaRG (AID 2283506)
Procedure, shortened: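 Cells are thawed, plated and cultured 48 h, then exposed in duplicate to chemical (highest 100 uM, half-log steps, 0.5% DMSO) for another 48 h. Total RNA is analysed by Fluidigm qRT-PCR for IGF1 expression relative to vehicle.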

[8] = read-out: Intercellular Adhesion Molecule 1 (ICAM1), ICAM1 (gene 3383); test: LTEA_HepaRG_ICAM1: Life Technologies and Expression Analysis (LTEA) Assay for Intercellular Adhesion Molecule 1 (ICAM1) using HepaRG (AID 2283507)
Procedure, shortened: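 HepaRG, 48 h exposure, 8-pt half-log series from 100 uM, 0.5% DMSO vehicle, duplicates. Readout: TaqMan qRT-PCR mRNA, housekeeping-normalized (ACTB/GAPDH/POLR2A). Bidirectional curve fit vs DMSO baseline.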

[9] = read-out: Insulin-like growth factor-binding protein 1 (IGFBP1), IGFBP1 (gene 3484); test: LTEA_HepaRG_IGFBP1: Life Technologies and Expression Analysis (LTEA) Assay for Insulin-like growth factor-binding protein 1 (IGFBP1) using HepaRG (AID 2283508)
Procedure, shortened: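 qRT-PCR mRNA read-out (TaqMan, Fluidigm array), normalised to three housekeeping genes; HepaRG cells, 48 h exposure, 8-pt half-log series from 100 uM, 0.5% DMSO vehicle; bidirectional curve fit vs DMSO baseline.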

[10] = read-out: Interleukin 6 (IL6), IL6 (gene 3569); test: LTEA_HepaRG_IL6: Life Technologies and Expression Analysis (LTEA) Assay for Interleukin 6 (IL6) using HepaRG (AID 2283509)
Procedure, shortened: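 qRT-PCR read-out of IL6 transcript, normalized to three housekeeping genes, after 48 h chemical exposure of HepaRG cells; 8-point half-log series, top 100 uM, 0.5% DMSO vehicle. Bidirectional curve fitting against DMSO baseline.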

[11] = read-out: Interleukin 6 Receptor (IL6R), IL6R (gene 3570); test: LTEA_HepaRG_IL6R: Life Technologies and Expression Analysis (LTEA) Assay for Interleukin 6 Receptor (IL6R) using HepaRG (AID 2283510)
Procedure, shortened: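 Cells were thawed, plated and cultured 48 h, then medium was changed to serum-free induction medium. Chemicals were added in duplicate (100 uM top, half-log steps, 0.5% DMSO) for 48 h. Lysates were analyzed by qRT-PCR for IL6R expression.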

[12] = read-out: Potassium channel subfamily K member 1 (KCNK1), KCNK1 (gene 3775); test: LTEA_HepaRG_KCNK1: Life Technologies and Expression Analysis (LTEA) Assay for Potassium channel subfamily K member 1 (KCNK1) using HepaRG (AID 2283511)
Procedure, shortened: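 HepaRG, 48 h exposure, 8-pt half-log series top 100 uM, 0.5% DMSO vehicle, duplicates. Readout: KCNK1 transcript by qRT-PCR (Fluidigm array), housekeeping-normalized; bidirectional curve fit relative to DMSO baseline.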

[13] = read-out: Keratin 19 (KRT19), KRT19 (gene 3880); test: LTEA_HepaRG_KRT19: Life Technologies and Expression Analysis (LTEA) Assay for Keratin 19 (KRT19) using HepaRG (AID 2283512)
Procedure, shortened: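 HepaRG, 48 h chemical exposure, 8-pt half-log CRC from 100 uM, 0.5% DMSO vehicle, duplicates. Readout: TaqMan qRT-PCR of KRT19 mRNA, housekeeping-normalized (ACTB/GAPDH/POLR2A). Bidirectional fit vs DMSO baseline.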

[14] = read-out: JUN Transcription Factor, JUN (gene 3725); test: LTEA_HepaRG_JUN: Life Technologies and Expression Analysis (LTEA) Assay for JUN Transcription Factor using HepaRG (AID 2283513)
Procedure, shortened: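 Read-out is JUN transcript level by TaqMan qRT-PCR, normalized to ACTB, GAPDH and POLR2A, after 48 h chemical treatment of HepaRG cells. Concentration-response spanned eight half-log points up to 100 uM in 0.5% DMSO.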

[15] = read-out: Lipase C (LIPC), LIPC (gene 3990); test: LTEA_HepaRG_LIPC: Life Technologies and Expression Analysis (LTEA) Assay for Lipase C (LIPC) using HepaRG (AID 2283514)
Procedure, shortened: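 HepaRG, 48 h exposure, 8-pt half-log series from 100 uM in 0.5% DMSO, duplicates. Readout: LIPC mRNA by Fluidigm qRT-PCR, housekeeping-normalized (ACTB/GAPDH/POLR2A). Gain or loss fitted bidirectionally against DMSO baseline.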

[16] = read-out: Lipoprotein lipase (LPL), LPL (gene 4023); test: LTEA_HepaRG_LPL: Life Technologies and Expression Analysis (LTEA) Assay for Lipoprotein lipase (LPL) using HepaRG (AID 2283515)
Procedure, shortened: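 HepaRG, 48 h exposure, 8-pt half-log dilutions from 100 uM, 0.5% DMSO vehicle, duplicates; qRT-PCR (Fluidigm array) of LPL mRNA vs housekeeping genes; bidirectional curve fit relative to DMSO baseline.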

[17] = read-out: MicroRNA 122 (MIR122), gene 406906; test: LTEA_HepaRG_MIR122: Life Technologies and Expression Analysis (LTEA) Assay for MicroRNA 122 (MIR122) using HepaRG (AID 2283516); further: the transcript read is the microRNA miR-122
Procedure, shortened: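 Human liver HepaRG cultures receive test chemicals for 48 h at eight half-log concentrations from 100 uM. Expression is quantified by qRT-PCR with ACTB/GAPDH/POLR2A normalization and fitted bidirectionally against 0.5% DMSO.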

[18] = read-out: matrix metalloproteinase-10 (MMP10), MMP10 (gene 4319); test: LTEA_HepaRG_MMP10: Life Technologies and Expression Analysis (LTEA) Assay for matrix metalloproteinase-10 (MMP10) using HepaRG (AID 2283517)
Procedure, shortened: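 Transcript levels come from Fluidigm qRT-PCR normalized to three housekeeping genes, with curves fitted bidirectionally against 0.5% DMSO. Human HepaRG cells were dosed for 48 hours at concentrations up to 100 uM.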

[19] = read-out: MYC, MYC (gene 4609); test: LTEA_HepaRG_MYC: Life Technologies and Expression Analysis (LTEA) Assay for MYC using HepaRG (AID 2283518)
Procedure, shortened: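 qRT-PCR read-out of MYC transcript (Fluidigm TaqMan, housekeeping-normalized) after 48 h chemical exposure of HepaRG cells; eight concentrations, top 100 uM, half-log steps. Bidirectional curve fitting against 0.5% DMSO vehicle baseline.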

Measured: outcome

CN1CCCC1=O
inactive: [1] | [2] | [3] | [4] | [5] | [6] | [7] | [8] | [9] | [10] | [11] | [12] | [13] | [14] | [15] | [16] | [17] | [18] | [19]

CCCCCCC(=O)OCC
inactive: [1] | [2] | [3] | [4] | [5] | [6] | [7] | [8] | [9] | [10] | [11] | [12] | [13] | [14] | [15] | [16] | [17] | [18] | [19]

CCCCCCCCCCO
inactive: [1] | [2] | [3] | [4] | [5] | [6] | [7] | [8] | [9] | [10] | [11] | [12] | [13] | [14] | [15] | [16] | [17] | [18] | [19]

Oc1ccc2c(c1)OC[C@@H](N1CCC(O)(c3ccc(F)cc3)CC1)[C@H]2O
inactive: [1] | [2] | [3] | [4] | [5] | [6] | [7] | [8] | [9] | [10] | [11] | [12] | [13] | [14] | [15] | [16] | [17] | [18] | [19]

COc1cc(C=O)ccc1O
inactive: [1] | [2] | [3] | [4] | [5] | [6] | [7] | [8] | [9] | [10] | [11] | [12] | [13] | [14] | [15] | [16] | [17] | [18] | [19]
